For experiment [1], the target named is Peroxisome proliferator-activated receptor delta (Homo sapiens) (UniProt Q03181). In words: qHTS assay to identify small molecule agonists of the peroxisome proliferator-activated receptor delta (PPARd) signaling pathway (AID 743212; calls by dose curve;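 further: HEK293H cells with PPARd UAS beta-lactamase reporter GeneBLAzer system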; further: potency means the concentration at half of the fitted maximal effect). In a few lines:
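Beta-lactamase reporter read by fluorescence (LiveBLAzer B/G FRET, 2 h, room temperature). Test agents, in DMSO, incubated at 37 C with PPARd-bla HEK293H cells.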

Experiment [2] is described as follows: qHTS assay to identify small molecule antagonists of the peroxisome proliferator-activated receptor delta (PPARd) signaling pathway - cell viability counter screen (AID 743213). Further: nearly all actives have a fitted effect of over 50% in size. Further: potency means the concentration at half of the fitted maximal effect. In a few lines: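 Viability counter-screen, qHTS format: PPARd-bla HEK293H, L165041 300 nM final, 17 h compound exposure at 37 C, CellTiter-Glo luminescence after 30 min RT.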
A general note: In qHTS, concentration-response curves come from the screen itself.

In experiment [3] the target is Peroxisome proliferator-activated receptor delta (Homo sapiens) (UniProt Q03181). Put plainly: qHTS assay to identify small molecule antagonists of the peroxisome proliferator-activated receptor delta (PPARd) signaling pathway (AID 743215; active means well fitted inhibition curve with a large enough effect in the signal ratio in the repeat runs, not every such curve was filed as active; the % refers to the signal ratio;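 further: cells stimulated with agonist L165041 at 300 nM final during compound exposure; series mostly up to about 62 µM; on the % scale 0 is the no-effect control and ±100 the full control effect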). In a few lines: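 Agonist L165041 (300 nM final) added with compound to PPARd-bla HEK293H UAS-bla reporter cells; 17 h incubation at 37 C. Read-out: LiveBLAzer FRET substrate, 2 h at room temperature, fluorescence intensity.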

Experiment [4] is described as follows: qHTS assay to identify small molecule agonists of the farnesoid-X-receptor (FXR) signaling pathway - cell viability counter screen (AID 743218). Further: on the % scale 0 is the no-effect control and ±100 the full control effect; nearly all actives have a fitted effect of over 45% in size. The method, boiled down: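 Viability counter screen in the same wells: CellTiter-Glo luminescence, 30 min room-temperature incubation, measured after the beta-lactamase read. Cells were GeneBLAzer FXR-UAS-bla HEK 293T, compound-treated 16 h at 37C.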

The nature of experiment [5]: qHTS assay to identify small molecule antagonists of the farnesoid-X-receptor (FXR) signaling pathway - cell viability counter screen (AID 743221; active means well fitted cell-killing curve with a large enough effect in the repeat runs, not every such curve was filed as active; further: on the % scale 0 is the no-effect control and ±100 the full control effect; nearly all actives have a fitted effect of over 50% in size). In a few lines: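 Quantitative HTS of the Tox21 10K library run in parallel with the beta-lactamase reporter read. HEK 293T cells carrying a UAS-driven bla reporter got compound and 50 uM CDCA (final) for 16 h; ATP-based luminescence followed.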

The target of experiment [6] is Vitamin D3 receptor (Homo sapiens) (UniProt P11473). In words: qHTS assay to identify small molecule antagonists of the vitamin D receptor (VDR) signaling pathway (AID 743223; active means well fitted inhibition curve with a large enough effect in the signal ratio in the repeat runs, not every such curve was filed as active; the % refers to the signal ratio; further: on the % scale 0 is the no-effect control and ±100 the full control effect). In a few lines:
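Fluorescence from LiveBLAzer B/G FRET substrate, read after 2 h at room temperature, reflects beta-lactamase reporter activity in VDR-bla cells treated 16 h at 37C with compounds and agonist 1alpha,25-dihydroxyvitamin D3 (3 nM final).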

Experiment [7] can be described thus: qHTS assay to identify small molecule agonists of the vitamin D receptor (VDR) signaling pathway - cell viability counter screen (AID 743224). Further: nearly all actives have a fitted effect of over 50% in size. Further: potency means the concentration at half of the fitted maximal effect. In a few lines: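 Counter screen run in the same wells as the VDR-bla reporter assay: CellTiter-Glo luminescence, 30 min at room temperature, after 16 h compound treatment at 37C of cells pre-plated for 4 h.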
The nature of experiment [8]: qHTS assay to identify small molecule antagonists of the vitamin D receptor (VDR) signaling pathway - cell viability counter screen (AID 743225). Further: on the % scale 0 is the no-effect control and ±100 the full control effect; nearly all actives have a fitted effect of over 50% in size. The method, boiled down: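 Cells (VDR-UAS-bla HEK 293T) are plated, rested 4 h at 37C, dosed with compound and 3 nM final 1-alpha,25-dihydroxy vitamin D3, and incubated 16 h. Viability is taken from CellTiter-Glo luminescence in the reporter wells.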

Experiment [9] is described as follows: qHTS assay to identify small molecule agonists of the NFkB signaling pathway - cell viability counter screen (AID 1159515; calls by dose curve; further: nearly all actives have a fitted effect of over 55% in size; further: potency means the concentration at half of the fitted maximal effect). The method, boiled down:
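Read by CellTiter-Glo luminescence (30 min, room temperature) in the wells also used for the beta-lactamase FRET read. ME-180 NFkB-bla cells at 2,000 per well were plated overnight, then exposed to compound for 5 hr at 37 C.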

A short description of experiment [10]: qHTS assay to identify small molecule agonists of the endoplasmic reticulum stress response signaling pathway (AID 1159516; active means well fitted activation curve with a large enough effect in the signal ratio in the repeat runs, not every such curve was filed as active; the % refers to the signal ratio; further: potency means the concentration at half of the fitted maximal effect). The method, boiled down:
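Ratiometric FRET readout (405 nm excitation; 460 and 530 nm emission) of a beta-lactamase gene driven by the ER stress response element, after 2 hr substrate loading. HeLa ESRE-bla cells were seeded overnight and treated with compounds for only 5 hr at 37 C.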

The nature of experiment [11]: qHTS assay to identify small molecule antagonists of the retinoid-related orphan receptor gamma (ROR-gamma) signaling pathway - cell viability counter screen (AID 1159520). The method, boiled down: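 Tet-on ROR gamma CHO cells (1,000/well) were plated 4 hr, given compounds in DMSO for 2 hr at 37 C, then induced with 1 uM final doxycycline for 16 hr. Viability was read as ATP by CellTiter-Glo luminescence after 30 min.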

In experiment [12] the target is Nuclear receptor ROR-gamma (Homo sapiens) (UniProt P51449). In words: qHTS assay to identify small molecule antagonists of the retinoid-related orphan receptor gamma (ROR-gamma) signaling pathway (AID 1159521; further: nearly all actives have a fitted effect of over 50% in size; further: potency means the concentration at half of the fitted maximal effect). The method, boiled down: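 RORγ antagonism is scored from reduced reporter luminescence in Tet-on CHO cells. Induction used 1 uM final doxycycline hyclate for 16 h at 37 C, following a 2 h compound exposure.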

The nature of experiment [13]: qHTS assay to identify small molecule agonists of the AP-1 signaling pathway - cell viability counter screen (AID 1159525; calls by dose curve; further: nearly all actives have a fitted effect of over 55% in size). In a few lines:
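Each titration point was normalised to DMSO and tetra n-octyl ammonium bromide controls. The read was Cell Titer Glo luminescence after 30 min at RT, following 5 h compound exposure of ME-180 AP-1-bla cells at 37 °C.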

Experiment [14] can be described thus: qHTS assay to identify small molecule agonists of the AP-1 signaling pathway (AID 1159526; calls by dose curve; further: potency means the concentration at half of the fitted maximal effect).
Experiment [15] has as its target Retinoic acid receptor RXR-alpha (Homo sapiens) (UniProt P19793). Put plainly: qHTS assay to identify small molecule agonists of the RXR signaling pathway (AID 1159527; calls by dose curve; further: nearly all actives have a fitted effect of over 35% in size; further: potency means the concentration at half of the fitted maximal effect). The method, boiled down:
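qHTS of the Tox21 10K library in GeneBLAzer RXR-alpha HEK 293T cells carrying a beta-lactamase reporter […]; 16 hr treatment, 9-cis retinoic acid as agonist control, FRET read-out.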

In experiment [16] the target is Bile acid receptor (Homo sapiens) (UniProt Q96RI1). Put plainly: qHTS assay to identify small molecule antagonists of the farnesoid-X-receptor (FXR) signaling pathway (AID 743217; active means well fitted inhibition curve with a large enough effect in the signal ratio in the repeat runs, not every such curve was filed as active; the % refers to the signal ratio; further: on the % scale 0 is the no-effect control and ±100 the full control effect). In a few lines: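 Antagonist mode: chenodeoxycholic acid at 50 uM final stimulates a UAS-driven beta-lactamase reporter in HEK 293T FXR-bla cells during 16 h, 37C compound exposure. Read-out is FRET substrate fluorescence after 2 h at room temperature.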

Experiment [17] can be described thus: qHTS assay to identify small molecule agonists of the peroxisome proliferator-activated receptor delta (PPARd) signaling pathway - cell viability counter screen (AID 743211). Further: nearly all actives have a fitted effect of over 55% in size. Further: potency means the concentration at half of the fitted maximal effect. In a few lines: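 Viability of GeneBLAzer PPARd UAS-bla HEK293H cells was assessed after 17 h compound incubation at 37C, using CellTiter-Glo reagent added after the reporter read and luminescence recorded 30 min later.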

For experiment [18], the target named is Bile acid receptor (Homo sapiens) (UniProt Q96RI1). In words: qHTS assay to identify small molecule agonists of the farnesoid-X-receptor (FXR) signaling pathway (AID 743220; active means well fitted activation curve with a large enough effect in the signal ratio in the repeat runs, not every such curve was filed as active; the % refers to the signal ratio; further: potency means the concentration at half of the fitted maximal effect). In a few lines: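 FXR-UAS-bla HEK 293T cells carrying a UAS-driven beta-lactamase reporter were plated for 5 h at 37C/5% CO2, then exposed to DMSO-dissolved Tox21 10K compounds for 16 h at 37C. A LiveBLAzer B/G FRET substrate was loaded for 2 h at room temperature before fluorescence reading.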

Experiment [19] has as its target Vitamin D3 receptor (Homo sapiens) (UniProt P11473). In words: qHTS assay to identify small molecule agonists of the vitamin D receptor (VDR) signaling pathway (AID 743222; calls by dose curve; further: on the % scale 0 is the no-effect control and ±100 the full control effect). The method, boiled down: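 Agonist mode, beta-lactamase reporter: fluorescence from LiveBLAzer B/G FRET substrate (2 h, room temperature) read after 16 h compound treatment at 37 C of VDR-bla cells, which were pre-incubated 4 h after seeding.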

Structures are written as SMILES. Inconclusive results are not listed. Values without a mark were called inactive. Activity calls are given as the source filed them. Unless noted, the call rests on the fitted dose curve; in most records, active means well fitted curve in the direction sought with a large enough effect in the repeat runs; inconclusive means weak or mixed curves; inactive means no such curve, though single readings can be large; an effect the other way counts as inactive or inconclusive.

Chain of Retinoic acid receptor RXR-alpha (Homo sapiens) (P19793 whole entry, looked up): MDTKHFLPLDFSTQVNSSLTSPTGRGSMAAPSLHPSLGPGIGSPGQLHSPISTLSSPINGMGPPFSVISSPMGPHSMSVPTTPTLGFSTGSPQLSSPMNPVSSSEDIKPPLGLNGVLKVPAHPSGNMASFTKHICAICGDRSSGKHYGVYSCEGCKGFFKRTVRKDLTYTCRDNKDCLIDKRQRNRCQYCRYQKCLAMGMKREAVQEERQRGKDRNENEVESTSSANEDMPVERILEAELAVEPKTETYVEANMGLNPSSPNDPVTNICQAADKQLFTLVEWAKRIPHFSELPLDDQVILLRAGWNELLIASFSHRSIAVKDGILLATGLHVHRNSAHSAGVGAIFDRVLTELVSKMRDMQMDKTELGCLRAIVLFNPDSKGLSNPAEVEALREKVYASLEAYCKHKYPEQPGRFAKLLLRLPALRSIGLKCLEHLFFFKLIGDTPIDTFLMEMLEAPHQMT
Chain of Bile acid receptor (Homo sapiens) (Q96RI1 whole entry, looked up): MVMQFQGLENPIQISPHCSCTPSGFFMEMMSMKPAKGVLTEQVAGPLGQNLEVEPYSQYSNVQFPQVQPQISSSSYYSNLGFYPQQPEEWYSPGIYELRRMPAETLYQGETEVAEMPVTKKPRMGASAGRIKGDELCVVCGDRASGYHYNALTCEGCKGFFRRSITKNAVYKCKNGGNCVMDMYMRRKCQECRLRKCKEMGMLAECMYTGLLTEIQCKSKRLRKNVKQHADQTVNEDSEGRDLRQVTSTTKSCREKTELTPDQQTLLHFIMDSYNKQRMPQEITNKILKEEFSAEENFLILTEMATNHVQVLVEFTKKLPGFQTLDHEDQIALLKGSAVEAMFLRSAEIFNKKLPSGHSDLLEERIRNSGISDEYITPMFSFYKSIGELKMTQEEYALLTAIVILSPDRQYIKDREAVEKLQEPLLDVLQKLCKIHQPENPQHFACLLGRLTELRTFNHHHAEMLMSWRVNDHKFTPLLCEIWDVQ
Chain of Peroxisome proliferator-activated receptor delta (Homo sapiens) (Q03181 whole entry, looked up): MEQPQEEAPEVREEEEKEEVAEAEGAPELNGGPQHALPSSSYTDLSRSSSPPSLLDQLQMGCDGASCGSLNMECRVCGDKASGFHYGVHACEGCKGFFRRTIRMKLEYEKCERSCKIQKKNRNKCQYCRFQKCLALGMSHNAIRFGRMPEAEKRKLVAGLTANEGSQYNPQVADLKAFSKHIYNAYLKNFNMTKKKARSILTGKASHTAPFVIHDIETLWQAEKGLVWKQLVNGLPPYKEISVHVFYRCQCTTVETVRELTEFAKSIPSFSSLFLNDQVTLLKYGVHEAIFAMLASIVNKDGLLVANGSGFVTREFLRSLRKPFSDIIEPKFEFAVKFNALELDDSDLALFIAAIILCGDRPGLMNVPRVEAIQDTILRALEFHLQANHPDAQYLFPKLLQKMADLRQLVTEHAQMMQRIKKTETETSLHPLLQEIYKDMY
Chain of Vitamin D3 receptor (Homo sapiens) (P11473 whole entry, looked up): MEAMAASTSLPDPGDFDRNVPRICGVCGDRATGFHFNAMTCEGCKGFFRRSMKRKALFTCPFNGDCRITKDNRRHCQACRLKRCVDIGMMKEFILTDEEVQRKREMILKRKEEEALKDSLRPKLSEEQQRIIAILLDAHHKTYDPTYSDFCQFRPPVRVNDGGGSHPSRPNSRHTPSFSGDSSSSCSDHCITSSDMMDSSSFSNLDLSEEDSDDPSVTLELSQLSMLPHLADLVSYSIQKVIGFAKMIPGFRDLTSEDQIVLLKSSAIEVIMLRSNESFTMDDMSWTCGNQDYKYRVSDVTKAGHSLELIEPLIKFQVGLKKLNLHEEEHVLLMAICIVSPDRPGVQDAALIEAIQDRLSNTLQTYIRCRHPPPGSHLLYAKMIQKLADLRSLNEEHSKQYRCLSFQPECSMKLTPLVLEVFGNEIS

Consider `CC[N+](CC)(CC)CCOC(=O)C(C1CCCC1)C1CCCC1`, for which the Potency result in [1], in experiment [2], in experiment [3], in experiment [4], in [5] and in [6] was “inactive” each time. For the same molecule, the Potency entry in experiment [7], in experiment [8], in experiment [9], in experiment [10], in [11] and in experiment [12] was “inactive” each time. The Potency result in experiment [13], in [14] and in experiment [15] was “inactive” throughout.
`Cc1ccc(O)c(N)c1`: the Potency result in experiment [16], in experiment [4], in experiment [5], in experiment [8], in experiment [9] and in experiment [10] was “inactive” each time. Besides, the Potency result in experiment [11], in experiment [12] and in [13] was “inactive” in each case. Also, the Potency in experiment [7] is 19.5 µM (active); in experiment [14], 55 µM (active).
Turning to `O=S(=O)(O)c1ccc(Nc2nc(Nc3ccc(/C=C/c4ccc(Nc5nc(Nc6ccc(S(=O)(=O)O)cc6)nc(N(CCO)CCO)n5)cc4S(=O)(=O)O)c(S(=O)(=O)O)c3)nc(N(CCO)CCO)n2)cc1`, the Potency result in [17], in experiment [2], in experiment [5], in experiment [7], in experiment [8] and in experiment [9] was “inactive” each time. The Potency entry in experiment [11], in experiment [12] and in [13] was “inactive” each time. Further, the Potency in experiment [1] was 33.1 µM (active); in [18], 33.1 µM (active); in experiment [10] it was 37.1 µM (active); in [15], 26.3 µM (active).
For the molecule `CN1CCC[C@@H]1CCO[C@](C)(c1ccccc1)c1ccc(Cl)cc1`, the Potency in [17] was 29.8 µM (active); in experiment [2], 26.6 µM (active); in experiment [9], 21.3 µM (active). Also, the Potency result in experiment [18], in experiment [10], in [11] and in experiment [13] was “inactive” throughout.
Consider `OCC(F)(F)F`, for which the Potency entry in experiment [17], in experiment [1], in experiment [3], in experiment [16], in [4] and in experiment [18] was “inactive” in each case. Also, the Potency entry in [5], in [6], in [7], in [8], in experiment [9] and in experiment [10] was “inactive” throughout. The Potency result in [11], in experiment [13] and in [15] was “inactive” in each case.
For `CCc1cccc(CC)c1NC(=O)CN(CC(=O)O)CC(=O)O`, the Potency result in [17], in experiment [1], in experiment [3], in [4], in [19] and in [6] was “inactive” each time. Besides, the Potency entry in experiment [7], in experiment [8], in [9], in [10], in experiment [11] and in [12] was “inactive” each time. In addition, the Potency result in experiment [14] and in [15] was “inactive” in each case.
Consider `CC(C)NC[C@@H](O)COc1ccc(CC(N)=O)cc1`, for which the Potency entry in experiment [2], in [4], in [5], in experiment [19], in [6] and in experiment [7] was “inactive” each time. Besides, the Potency entry in experiment [8], in experiment [9], in [10], in [11], in experiment [12] and in [13] was “inactive” in each case. Moreover, the Potency entry in [14] is “inactive”.
In the case of `O=C(O)O`, the results for the activation in experiment [1] and in experiment [10] were -0.685% [at 5.95 µM] and -2.74% [at 6.95 µM], respectively. The Potency is 2.37 µM (active) in experiment [2] and 2.96 µM (active) in [12]. Moreover, the viability change, negative = cytotoxic in experiment [4] is 5.67% [at 5.95 µM]; in experiment [8] it was -0.215% [at 6.95 µM]; in experiment [13] it was -29.9% [at 6.97 µM]. In addition, the activity change, negative = cytotoxicity in experiment [5] was -10.5% [at 5.95 µM]. In [6], the activity change, negative = inhibition was 0.752% [at 6.95 µM]. The activity, negative = cytotoxic in [9] is -3.19% [at 6.95 µM]. For the same molecule, the activity, negative = cytotoxicity in experiment [11] was 0.616% [at 8.39 µM].
Regarding `CN(C)C(=O)COC(=O)Cc1ccc(OC(=O)c2ccc(N=C(N)N)cc2)cc1`, the Potency entry in experiment [17], in [16], in experiment [4], in [18], in experiment [5] and in experiment [7] was “inactive” in each case. The Potency entry in experiment [8], in experiment [9], in experiment [10], in [11], in experiment [13] and in [14] was “inactive” each time. Moreover, the Potency entry in experiment [15] was “inactive”.
Consider `CCCC(=O)OC(C)(C)Cc1ccccc1`, for which the Potency result in experiment [17], in [19], in [7], in [9], in experiment [10] and in experiment [11] was “inactive” in each case. For the same molecule, the Potency entry in [12], in experiment [14] and in experiment [15] was “inactive” throughout.
Consider `CC1=CCC(=C(C)C)CC1`, for which the Potency entry in experiment [17], in experiment [4], in experiment [5], in [8], in experiment [9] and in experiment [10] was “inactive” throughout. Further, the Potency result in experiment [11], in experiment [13], in experiment [14] and in [15] was “inactive” each time.
Take `C=C(CC)C(=O)c1ccc(OCC(=O)O)c(Cl)c1Cl`: the Potency entry in experiment [17], in [2], in [4], in [5], in experiment [7] and in experiment [8] was “inactive” throughout. For the same molecule, the Potency entry in experiment [9], in [10], in experiment [11] and in experiment [13] was “inactive” each time. Also, the Potency in experiment [12] was 54.1 µM (active).

These data come from PubChem BioAssay (Tox21).
